Screens deposited in PubChem BioAssay by National Center for Advancing Translational Sciences (NCATS).
BRCA1 expr act – qHTS Assay to Identify Small Molecule Activators of BRCA1 Expression | actives 1.1% (n = 380,000) | AID 624202, 2012 | MCF7-BRCA1-FFLuc reporter, luminescence, 48 h; response scale: scaled: vehicle 0%, 10 µM genistein 100% | Potency, µM (top dose mostly 46.1 µM), without a hit: at the top dose activation, hits mostly activators; also: nearly all actives have a fitted effect of over 80% in size
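Luminescence from a BRCA1-driven firefly luciferase in MCF7 cells was the read-out, taken 15 min after substrate addition following 48 h compound exposure at 37 °C. Data were normalized to a 10 microM genistein control and DMSO vehicle.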
GLP1R inv ag – qHTS of GLP-1 Receptor Inverse Agonists (Inhibition Mode) | HEK293 GLP-1R CRE-luciferase, luminescence, 24 h; GLP-1R form is constitutively active | Potency, µM (titrated, usually from 38.3 µM), for inactives: at the highest dose activity change, negative = inhibition, most hits filed as inhibitors | actives 1.6% (n = 410,000) | Glucagon-like peptide 1 receptor (Homo sapiens), P43220; also: % is scaled to controls: 0 for no effect and ±100 for the full control effect; nearly all actives have a fitted effect of over 55% in size
Target sequence (P43220 whole entry, looked up): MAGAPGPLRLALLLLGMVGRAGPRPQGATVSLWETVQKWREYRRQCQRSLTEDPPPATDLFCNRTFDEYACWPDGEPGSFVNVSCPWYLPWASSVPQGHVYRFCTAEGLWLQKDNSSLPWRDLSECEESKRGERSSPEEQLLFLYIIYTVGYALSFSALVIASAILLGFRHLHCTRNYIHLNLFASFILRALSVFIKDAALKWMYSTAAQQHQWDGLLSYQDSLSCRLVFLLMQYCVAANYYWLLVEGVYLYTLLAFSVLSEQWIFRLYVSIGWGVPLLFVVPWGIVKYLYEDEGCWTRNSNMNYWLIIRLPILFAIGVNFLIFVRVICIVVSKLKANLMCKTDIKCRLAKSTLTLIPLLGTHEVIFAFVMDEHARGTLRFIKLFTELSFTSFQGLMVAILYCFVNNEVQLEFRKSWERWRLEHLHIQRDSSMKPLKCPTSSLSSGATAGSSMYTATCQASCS
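Luminescence readout: a drop in cAMP-driven luciferase signal flags inverse agonism at a constitutively active GLP-1R stably expressed in HEK293. Compound exposure lasted 24 hr at 37 deg C, 5% CO2.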
GLP1R ag – qHTS of GLP-1 Receptor Agonists; actives 0.007% (n = 380,000); Glucagon-like peptide 1 receptor (Homo sapiens), P43220; Potency, µM (top dose mostly 45.6 µM), without a hit: top-dose activation, most hits filed as activators; HEK293 GLP-1R CRE-luciferase, luminescence, 4-6 h; cells express a hypersensitive GLP-1R form; also: % of control where 0% means no effect
HEK293 tox – qHTS of GLP-1 Receptor Inverse Agonists: Cytotox Screen | actives 0.13% (n = 410,000) | HEK293 cAMP-luciferase reporter cells, luminescence, 24 h | AID 624418, 2012 | Potency, µM (titrated, usually from 38.3 µM), for inactives: at the highest dose activity change, negative = inhibition, hits mostly inhibitors;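 also: loss of luciferase light is scored as toxicity; % is scaled to controls: 0 for no effect and ±100 for the full control effect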
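Cells in DMEM/10% Nu serum/1% pen-strep, 1536-well format. Pre-incubated 12 h, dosed with 23 nL compound, incubated a further 24 h. Luciferase detection, 12 min at room temp, luminescence.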
Numbers without * were called inactive; ? = inconclusive; nt = not tested or not shown. An excerpt weighted towards active compounds, which were near 2.6% of everything screened. Calls follow the shape of the dose curve; as a rule, active = well fitted curve in the direction sought with a large enough effect; inconclusive = small, poorly fitted or top-dose-only effect, or another doubt; inactive = no such curve, though single readings can be large; an effect the other way counts as inactive or inconclusive. Potency is read from the fitted curve at half-maximal effect.

SMILES | BRCA1 expr act | GLP1R inv ag | GLP1R ag | HEK293 tox
C=C1CC2(OC1=O)c1ccccc1CCc1ccccc12 | -115% | ? | -17% | 10µM*
CSc1ccc(/C=C2\C=C(C(O)c3ccc(SC)cc3)c3ccccc32)cc1 (centres undefined) | 0% | nt | nt | nt
CCC1CN(C(=O)NCc2ccc(C)cc2)c2cc(Cl)ccc2O1 (centres undefined) | -31% | ? | -2% | -7%
O=C(Cc1ccccc1)NCCS(=O)(=O)N1CCN(c2cccc(Cl)c2)CC1 | -26% | ? | 9% | 19%
Cc1ccc(C)c(OCCn2nnc3ccccc32)c1 | 99% | ? | 7% | 4%
CC(=O)Nc1cnc(-c2ccc3c(c2)OCO3)cn1 | 2.8µM* | -1% | -1% | -1%
Cc1c(C(=O)NC(C)c2ccccc2)sc2ncnc(N(C)C3CCCCC3)c12 (centres undefined) | nt | 11µM* | nt | 7%
CCC(C)Sc1cccc(-c2nc3cnccn3c2NC2CCCCC2)c1 (centres undefined) | -65% | 10µM* | -2% | 113%
CCOC(=O)c1[nH]c(C)c(CCC(=O)Nc2ccc(N(CC)CC)cc2C)c1C | nt | -12% | nt | -12%
CC1CCc2c(sc(NC(=O)c3cccs3)c2C(=O)O)C1 (centres undefined) | 59% | -30% | 0% | -17%
NC(=O)C1CCN(c2nc(-c3cccc(Cl)c3)cs2)CC1 | 4µM* | nt | 21% | nt
COc1ccc(S(=O)(=O)n2ccc(C(C)Oc3ccc(-c4ccccc4)c(F)c3)n2)cc1 (centres undefined) | -71% | 8.9µM* | 4% | 0%
CCC(C)Sc1ccc(-c2nc3ccc(C)cn3c2NC2CCCCC2)cc1 (centres undefined) | -18% | 1% | 5% | 2%
COCc1c(C(=O)NCc2ccccc2CN2CCCC2)oc2ccccc12 | -21% | 10µM* | -9% | 3%
CCOC(=O)c1sc(NC(=O)c2ccccc2)cc1C | ? | -4% | 7% | -12%
O=C(O)c1cc(NC(=O)c2ccc([N+](=O)[O-])cc2)cc(NC(=O)c2ccc([N+](=O)[O-])cc2)c1 | -9% | 15% | 0% | 0%
CC(Oc1ccccc1)C(=O)Nc1nc(-c2ccccn2)cs1 (centres undefined) | -73% | ? | 11% | ?
O=C(CC(=O)OCc1ccccc1)OCc1ccccc1 | 11% | 1% | -2% | -3%
COc1cccc(-n2c(SC)nnc2-c2c[nH]c3ccccc23)c1 | -16% | 7% | -5% | 2%
CN(C)c1nc(N)nc(-c2cccnc2)n1 | 2% | 47% | 13% | 5%
CCCN(C(=O)c1cc2c(=O)oc3ccccc3c2s1)c1ccc(CC)cc1 | 7% | 10% | 1% | 0%
CCN1CCc2c(sc(-n3cccc3)c2C(C)NC(=O)Nc2ccccc2C)C1 (centres undefined) | nt | -7% | nt | -3%
Cc1cc(C(=O)COC(=O)c2ccc(O)cc2)c(C)n1Cc1ccco1 | 2.8µM* | ? | -5% | 9%
COC(=O)[C@@]12C[C@@H](CC(=O)N3CCCCC3)C(=O)N(Cc3ccccc3)C1=CCC(C)(C)C2 | nt | ? | nt | -4%
NC(=O)C(C(=O)/C=C/c1ccc(Cl)cc1)=C1SCCS1 | -55% | 4µM* | -8% | -28%
SMILES | BRCA1 expr act | GLP1R inv ag | GLP1R ag | HEK293 tox
CC1=CCC(C(=O)N/N=C/c2cccs2)C(c2ccc(F)cc2)C1 (centres undefined) | -55% | 10µM* | 0% | -14%
C=CCn1c(N)c(C(=O)NCCC2=CCCCC2)sc1=S | 13µM* | -6% | 25% | 10%
Nc1nnc(SCCOc2ccc(Br)cc2)s1 | 11µM* | -16% | 2% | -5%
COc1ccc(N2C(=O)c3ccccc3NC(=O)C2C(=O)NCC(C)C)cc1 (centres undefined) | nt | -8% | nt | 3%
COC(CNC(=O)C(=O)NCC1CCCN1S(=O)(=O)c1cccs1)OC (centres undefined) | 14% | 2% | 0% | 4%
CCN(c1ccc(NS(=O)(=O)c2cc(Cl)ccc2Cl)cc1)C(C)C | -53% | 11µM* | -1% | 10%
O=C(NCCc1cccs1)c1ccc(CS(=O)Cc2ccc(Cl)cc2)o1 (centres undefined) | 7% | -29% | 0% | -11%
COc1ccccc1CNc1nc(-c2ccco2)nn1S(=O)(=O)c1ccc(C)cc1 | nt | ? | nt | 8%
CCN(CC(=O)Nc1ccccc1C(F)(F)F)C(=O)CCOc1ccccc1C | -25% | ? | 5% | -3%
COc1ccc(N2CCN(c3ncnc4scc(-c5ccc(C)cc5)c34)CC2)cc1 | -63% | 2µM* | 10% | 3%
N#CCc1ccc(NC(=O)/C=C/c2ccc([N+](=O)[O-])o2)cc1 | -104% | -101% | -1% | 4µM*
O=C(NC1CCCCC1)C(=S)NCc1ccccc1 | 61% | ? | 3% | 21%
Cc1cc(C)n(-c2ccc(C(=O)NC3=NCCS3)cc2)n1 | 11µM* | 1% | 3% | 10%
Fc1ccc(Cc2nnc(-c3cccs3)o2)cc1 | 10µM* | 1% | 9% | 1%
Cc1ccc(-c2cc(C(=O)N3CCCc4ccccc43)no2)cc1 | 3.2µM* | ? | 10% | -5%
O=C1CCCN2N=C(SCC(=O)N3N=C(c4ccc(Br)cc4)CC3c3ccc(F)cc3)SC2=N1 (centres undefined) | -33% | ? | 1% | -4%
CC(C)(C)c1ccc(NC(=O)CSc2nnc3scc(-c4ccccc4)n23)cc1 | nt | 11% | nt | -8%
Cc1ccc(S(=O)(=O)N(Cc2ccccc2)c2ccccc2C(=O)N2CCCCC2)cc1 | -57% | 8.9µM* | 8% | ?
CCOC(=O)N1CCN(Cc2ccc(O)c3ncccc23)CC1 | -31% | 5µM* | 9% | -39%
CC1(C(=O)NCc2cccc3ccccc23)CCN1Cc1ccccc1OC(F)F (centres undefined) | -10% | 13µM* | 2% | -15%
C=CCn1c(COc2ccccc2)nnc1SC(C)C(=O)N/N=C/c1cc(Cl)ccc1O (centres undefined) | -86% | 8.9µM* | -17% | -10%
CC(=O)Nc1cccc(C(=O)N2CCN(S(=O)(=O)c3ccc(C4CCCCC4)cc3)CC2)c1 | -34% | 5µM* | 10% | -16%
COc1ccc(C)cc1N1CC(C(=O)Nc2ccccc2C(=O)NC2CC2)CC1=O (centres undefined) | 11% | 5% | -1% | 0%
COc1cc(OC)c(OC)cc1/C=C/c1ccc2ccccc2[n+]1C | -20% | nt | nt | nt
CSc1cccc(NC(=O)CCCOc2cc(=O)n(C)c3ccccc23)c1 | 0% | 13% | 7% | -7%
Cc1cccc(NS(=O)(=O)c2ccc3c(c2)n(C)c(=O)n3C)c1C | nt | 1% | nt | 1%
O=C(/C=C/c1cccs1)Nc1nccs1 | ? | 3% | 1% | 0%
